PubChem BioAssay (Tox21)
“And” between values parts separate entries of the source, which are not always exact repeats. Equal values may be shown once. Results filed as inconclusive are left out. A call without a number means that no potency is given here. The source made the active and inactive calls. Unless noted, calls follow the shape of the dose curve; as a rule, active = well fitted cell-killing curve with a large enough effect in the repeat runs; inconclusive = weak or mixed curves; inactive = no such curve, though single readings can be large or run the other way.

test system: not listed separately; experiment: qHTS assay for identifying genotoxic compounds that show differential cytotoxicity against isogenic chicken DT40 cell lines with known DNA damage response pathways - Rad54/Ku70 mutant cell line (AID 743015); settings: DT40 Rad54/Ku70 mutant viability, CellTiter-Glo, 40 h; series mostly up to 66.8 µM; also: nearly all actives have a fitted effect of over 60% in size

Q: With `CCCOCC(C)O` (stereo unspecified) as the compound, how does the Potency read?
A: The Potency was “inactive”.

Q: Which Potency does the source give for `CC1(C)C(=O)N(Cl)C(=O)N1Cl` here?
A: The Potency was “inactive”.

Q: For `CCCN(CCC)C(=O)SCC`, which Potency is on record?
A: Its Potency is “inactive”.

Q: With `O=[N+]([O-])c1cc(C(F)(F)F)ccc1Cl` as the compound, how does the Potency read?
A: Its Potency is “inactive”.

Q: For `CC(C=O)Cc1ccc(C(C)(C)C)cc1` (stereo unspecified), which Potency is on record?
A: Its Potency is “inactive”.

Q: With `CC(C)(CO)CO` as the compound, how does the Potency read?
A: Its Potency is “inactive”.

Q: With `N#CCC(=O)O` as the compound, how does the Potency read?
A: The Potency was “inactive”.

Q: With `COc1c(Cl)ccc(Cl)c1C(=O)O` as the compound, how does the Potency read?
A: Its Potency is “inactive”.

Q: Which Potency does the source give for `O=[N+]([O-])c1ccccc1C(F)(F)F` here?
A: Its Potency is “inactive”.

Q: For `OCCOCCOCCOCCOCCO`, which Potency is on record?
A: The Potency was “inactive”.

test system: not listed separately; experiment: qHTS assay to identify small molecule antagonists of the androgen receptor (AR) signaling pathway - cell viability counter screen (AID 743033; also: nearly all actives have a fitted effect of over 45% in size; also: potency is read from the fitted curve at half-maximal effect); settings: AR-bla HEK293 viability, CellTiter-Glo luminescence, 16 h; series mostly up to 58.5 µM

Q: Which Potency does the source give for `CS(=O)(=O)c1ccc(Cl)cc1` here?
A: The Potency was “inactive”.

Q: For `Nc1nc(N)c2nc(-c3ccccc3)c(N)nc2n1`, which Potency is on record?
A: Its Potency is 49.5 µM (active).

Q: With `C=C(C)CC(C)(C)C` as the compound, how does the Potency read?
A: Its Potency is “inactive”.

Q: For `Cc1ncc(CO)c(CO)c1O`, which Potency is on record?
A: The Potency was “inactive”.

Q: With `O=C1OC(=O)c2c(Cl)c(Cl)c(Cl)c(Cl)c21` as the compound, how does the Potency read?
A: Its Potency is “inactive”.

Q: For `NC(=O)c1ncn([C@@H]2O[C@H](CO)[C@@H](O)[C@H]2O)n1`, which Potency is on record?
A: Its Potency is “inactive”.

Q: Which Potency does the source give for `CN1CCCC1=O` here?
A: The Potency was “inactive”.

Q: For `Cc1ccccc1Cl`, which Potency is on record?
A: The Potency was “inactive”.

Q: With `NCCNCCNCCN` as the compound, how does the Potency read?
A: Its Potency is “inactive”.

Q: For `Cc1cc(C)cc(O)c1`, which Potency is on record?
A: The Potency was “inactive”.

Q: Which Potency does the source give for `CCCCCCCCO` here?
A: The Potency was “inactive”.

Q: Which Potency does the source give for `Cc1ccc(C(C)C)cc1` here?
A: The Potency was “inactive”.

Q: With `Cc1cc(CC(=O)O)n(C)c1C(=O)c1ccc(Cl)cc1` as the compound, how does the Potency read?
A: Its Potency is “inactive”.

Q: For `NC(N)=S`, which Potency is on record?
A: The Potency was “inactive”.

Q: For `Nc1cccc(N)n1`, which Potency is on record?
A: Its Potency is “inactive”.

Q: For `Cc1ccccc1C=O`, which Potency is on record?
A: The Potency was “inactive”.

Q: With `Cc1ccncc1` as the compound, how does the Potency read?
A: Its Potency is “inactive”.

Q: Which Potency does the source give for `NC(=O)NC(N)=O` here?
A: Its Potency is “inactive”.

Q: For `CO[Si](CCCNCCN)(OC)OC`, which Potency is on record?
A: Its Potency is “inactive”.

Q: With `CC(=O)OCCC(C)C` as the compound, how does the Potency read?
A: Its Potency is “inactive”.

Q: For `CN=C(NC#N)NCCSCc1nc[nH]c1C`, which Potency is on record?
A: Its Potency is “inactive”.

Q: For `OCC(O)CS` (stereo unspecified), which Potency is on record?
A: The Potency was “inactive”.

Q: Which Potency does the source give for `O=C1C(N(CO)C(=O)NCO)N(CO)C(=O)N1CO` (stereo unspecified) here?
A: The Potency was “inactive”.

Q: For `COC(=O)/C=C\C(=O)OC`, which Potency is on record?
A: Its Potency is “inactive”.

Q: With `C[n+]1ccn(CCO)c1` as the compound, how does the Potency read?
A: The Potency was “inactive”.

Q: With `COc1c2ccoc2cc2oc(=O)ccc12` as the compound, how does the Potency read?
A: Its Potency is “inactive”.

Q: With `CC(=O)C(C)C` as the compound, how does the Potency read?
A: The Potency was “inactive”.

Q: For `c1cnc2c(c1)ccc1cccnc12`, which Potency is on record?
A: Its Potency is 4.9 µM (active).

Q: With `CCCOCC(C)O` (stereo unspecified) as the compound, how does the Potency read?
A: The Potency was “inactive”.

Q: For `CC1(C)C(=O)N(Cl)C(=O)N1Cl`, which Potency is on record?
A: The Potency was “inactive”.

Q: Which Potency does the source give for `CCCN(CCC)C(=O)SCC` here?
A: Its Potency is “inactive”.

Q: Which Potency does the source give for `O=[N+]([O-])c1cc(C(F)(F)F)ccc1Cl` here?
A: The Potency was “inactive”.

Q: For `CC(C=O)Cc1ccc(C(C)(C)C)cc1` (stereo unspecified), which Potency is on record?
A: Its Potency is “inactive”.

Q: With `CC(C)(CO)CO` as the compound, how does the Potency read?
A: Its Potency is “inactive”.

Q: For `N#CCC(=O)O`, which Potency is on record?
A: The Potency was “inactive”.

Q: Which Potency does the source give for `COc1c(Cl)ccc(Cl)c1C(=O)O` here?
A: Its Potency is “inactive”.

Q: For `O=[N+]([O-])c1ccccc1C(F)(F)F`, which Potency is on record?
A: The Potency was “inactive”.

Q: For `OCCOCCOCCOCCOCCO`, which Potency is on record?
A: Its Potency is “inactive”.

biological target: Androgen receptor (Homo sapiens) (UniProt P10275); experiment: qHTS assay to identify small molecule antagonists of the androgen receptor (AR) signaling pathway (AID 743035; active = well fitted inhibition curve with a large enough effect in the signal ratio in the repeat runs, not every such curve was filed as active; the % refers to the signal ratio); settings: HEK293 AR-UAS-bla, R1881-stimulated, beta-lactamase FRET, 16 h; series mostly up to 58.5 µM
Sequence (P10275 whole entry, looked up): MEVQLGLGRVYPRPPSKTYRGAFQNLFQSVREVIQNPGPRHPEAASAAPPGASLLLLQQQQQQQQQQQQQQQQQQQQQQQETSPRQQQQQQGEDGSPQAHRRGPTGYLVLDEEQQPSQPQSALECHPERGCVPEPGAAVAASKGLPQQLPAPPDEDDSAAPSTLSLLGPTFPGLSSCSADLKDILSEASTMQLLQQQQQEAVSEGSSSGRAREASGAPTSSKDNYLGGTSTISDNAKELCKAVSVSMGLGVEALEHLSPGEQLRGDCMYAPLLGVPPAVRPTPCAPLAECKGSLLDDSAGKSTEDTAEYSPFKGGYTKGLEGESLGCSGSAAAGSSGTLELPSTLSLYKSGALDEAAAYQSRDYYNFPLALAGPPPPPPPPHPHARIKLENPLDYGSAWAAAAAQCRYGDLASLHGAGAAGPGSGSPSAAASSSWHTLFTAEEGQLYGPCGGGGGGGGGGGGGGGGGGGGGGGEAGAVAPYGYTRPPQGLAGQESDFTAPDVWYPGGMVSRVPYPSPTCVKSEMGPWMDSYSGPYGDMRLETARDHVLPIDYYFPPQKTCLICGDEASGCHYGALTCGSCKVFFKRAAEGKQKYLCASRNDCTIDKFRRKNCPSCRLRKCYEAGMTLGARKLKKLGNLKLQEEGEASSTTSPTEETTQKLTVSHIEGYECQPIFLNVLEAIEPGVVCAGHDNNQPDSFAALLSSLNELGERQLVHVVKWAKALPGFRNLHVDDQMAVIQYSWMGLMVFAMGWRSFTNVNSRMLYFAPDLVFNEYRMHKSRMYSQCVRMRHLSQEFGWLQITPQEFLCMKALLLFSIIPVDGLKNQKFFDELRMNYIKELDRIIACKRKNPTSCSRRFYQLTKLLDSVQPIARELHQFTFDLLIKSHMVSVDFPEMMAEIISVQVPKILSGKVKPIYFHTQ
In short: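 Fluorescence from a beta-lactamase FRET substrate (LiveBLAzer B/G, 2 h, room temperature) measured inhibition of R1881-stimulated signaling in GeneBLAzer AR-UAS-bla HEK293 cells exposed to compound for 16 h at 37C.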

Q: For `Cc1ccccc1Cl`, which Potency is on record?
A: The Potency was “inactive”.

Q: With `Cc1ccc(C(C)C)cc1` as the compound, how does the Potency read?
A: The Potency was “inactive”.

Q: With `CO[Si](CCCNCCN)(OC)OC` as the compound, how does the Potency read?
A: Its Potency is “inactive”.

Q: For `OCC(O)CS` (stereo unspecified), which Potency is on record?
A: Its Potency is “inactive”.

Q: With `CCCOCC(C)O` (stereo unspecified) as the compound, how does the Potency read?
A: The Potency was “inactive”.

Q: With `CCCN(CCC)C(=O)SCC` as the compound, how does the Potency read?
A: The Potency was “inactive”.

Q: For `O=[N+]([O-])c1cc(C(F)(F)F)ccc1Cl`, which Potency is on record?
A: Its Potency is “inactive”.

Q: For `CC(C=O)Cc1ccc(C(C)(C)C)cc1` (stereo unspecified), which Potency is on record?
A: Its Potency is “inactive”.

Q: Which Potency does the source give for `CC(C)(CO)CO` here?
A: Its Potency is “inactive”.

Q: For `O=[N+]([O-])c1ccccc1C(F)(F)F`, which Potency is on record?
A: Its Potency is “inactive”.

biological target: Androgen receptor (Homo sapiens) (UniProt P10275); experiment: qHTS assay to identify small molecule agonists of the androgen receptor (AR) signaling pathway (AID 743036; active = well fitted activation curve with a large enough effect in the signal ratio in the repeat runs, with a control signal flat, not every such curve was filed as active; the % refers to the signal ratio; also: potency is read from the fitted curve at half-maximal effect); settings: HEK293 AR-UAS-bla GripTite, beta-lactamase FRET ratio, 16 h; series mostly up to 62.4 µM
In short: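 Fluorescence from a beta-lactamase FRET substrate served as read-out in AR-UAS-bla GripTite HEK293 cells. Cells were treated with DMSO-dissolved compounds for 16 h at 37C, then with LiveBLAzer B/G substrate for 2 h at room temperature.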

Q: Which Potency does the source give for `Nc1nc(N)c2nc(-c3ccccc3)c(N)nc2n1` here?
A: Its Potency is 21.3 µM (active) and 49.5 µM (active) and 49 µM (active).

Q: With `Cc1ccccc1Cl` as the compound, how does the Potency read?
A: Its Potency is “inactive”.

Q: Which Potency does the source give for `Cc1ccc(C(C)C)cc1` here?
A: The Potency was “inactive”.
